Screening data (PubChem BioAssay)
Rows were chosen to be rich in hits. Some 9.7% of all compounds tested hit in one or more screens of this group.
BAP1 inh – inhibitors of BAP1 deubiquitinase, primary screen, biochemical, Ub-AMC fluorescence, kinetic; recombinant BAP1, Ub-AMC hydrolysis fluorescence kinetic; active compounds read low; calls only at 20 µM; actives 0.48% (n = 72,000); AID 436, 2006;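 active means activity remaining at or below 50% of control, provided the compound also passes the data quality filters; inactive means the rest, including low values that fail the filters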;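 further: 100% = DMSO wells rate and 0% = substrate alone blank rate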
M1 antag – antagonists of rat M1 muscarinic receptor; Muscarinic acetylcholine receptor M1 (Rattus norvegicus), P08482; CHO-M1 cells, Fluo-4 calcium, ACh EC80 antagonist mode; active compounds read low; B-score at 10 µM; actives 3.4% (n = 64,000);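 active means calcium fluorescence response, raw or row-and-column corrected B-score, differing from the plate sample mean either way at a set confidence level, mostly lower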
M1 ag – M1 muscarinic receptor agonists, primary screen, CHO-M1 cells, Fluo-4 calcium, agonist mode; actives 3% (n = 64,000); Muscarinic acetylcholine receptor M1; Fluo-4 calcium fluorescence; active compounds read high; B-score at 10 µM;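 active means fluorescence rise, raw or as B-score row- and column-corrected plate score, outside the 99.7% band of its plate's samples, either direction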
Abs 340nm – compound light absorbance at 340 nm, profiling panel, artefact control, biochemical, MLSMR library, data from PS, PMK, MK assays. compound absorbance at 340 nm, fold over control. fold change at 10 µM. 65,000 tested, under 10 active;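 active means at 10 µM dose, initial 340 nm absorbance at least 2 fold that of control wells; inactive means change under 2 fold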;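 further: initial absorbance extrapolated from kinetic A340 decline of NADH oxidation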
Fluor 339 460 – intrinsic fluorescence of library compounds, ex339/em460 – biochemical, MLSMR library, data from DPM-DC assay, artefact control, profiling panel; compound autofluorescence, ex339/em460 nm, NADH buffer; active compounds read high; 1 = no-compound wells, NADH background; fluorescence fold increase at 10 µM; actives 5.5% (n = 65,000);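 active means at 10 µM, mean starting fluorescence two-fold or more over control wells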;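 further: signal is the first read of a kinetic run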
WNV protease inh – inhibitors of WNV NS2B-NS3 protease, primary screen, biochemical, fluorogenic substrate | Genome polyprotein (West Nile virus), P06935 | fluorogenic substrate Ex360/Em465; active compounds read low | z-score (no concentration beside the values) | actives 0.18% (n = 65,000) | AID 577, 2007; in the data active means z-score below about -3
Target sequence (P06935 1371-1501 limits assumed): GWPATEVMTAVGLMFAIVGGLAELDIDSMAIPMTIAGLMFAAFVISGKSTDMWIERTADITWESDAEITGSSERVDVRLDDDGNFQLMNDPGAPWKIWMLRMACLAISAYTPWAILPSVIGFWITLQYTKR
Target sequence (P06935 1502-1679 limits assumed): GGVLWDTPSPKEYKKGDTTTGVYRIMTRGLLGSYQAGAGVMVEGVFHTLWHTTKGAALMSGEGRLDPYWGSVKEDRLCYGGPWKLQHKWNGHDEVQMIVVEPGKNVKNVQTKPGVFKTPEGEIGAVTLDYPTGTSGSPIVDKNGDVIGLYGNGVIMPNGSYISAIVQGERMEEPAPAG
An asterisk follows results filed as active; i = inactive; nt = not tested or not shown; + = active, no number.

SMILES | BAP1 inh | M1 antag | M1 ag | Abs 340nm | Fluor 339 460 | WNV protease inh
CC1=C(C(=O)OCCOC(C)C)C(c2cccc(Cl)c2)NC(=O)N1 (stereo not given) | i | nt | nt | nt | nt | nt
CCOC(=O)COc1ccc2c(c1)C(=O)CC(C)(C)O2 | nt | -0.48 | -0.277 | 1.01 | 4.75* | 2.45
CCc1nc(-c2cc3ccc(C)cc3[nH]c2=O)no1 | nt | 1 | -0.454 | 1.11 | 4.48* | 0.69
CCOc1ccc2[nH]c(=O)c(CN(Cc3ccc(F)cc3)C(=O)N3CCCC3)cc2c1 | nt | 0.237 | 0.00582 | 1.03 | 2.76* | -1.03
COCCOC(=O)C1=C(C)NC2=C(C(=O)CC(C)(C)C2)C1c1cccnc1 (stereo not given) | nt | 1.43 | 0.461 | 1.05 | 3.81* | 0.11
COCCCNS(=O)(=O)c1ccc2c(c1)CCN2C(C)=O | i | -0.359 | -0.846 | 1 | 1.04 | 0.15
O=C1CC(c2cccs2)CC2=C1C(c1ccccc1)n1ncnc1N2 (stereo not given) | i | 0.819 | 0.635 | 1.03 | 1.59 | -0.63
COCCN1C=C(C(=O)OC)C(c2cc3c(cc2Br)OCO3)C(C(=O)OC)=C1 | i | 0.263 | -0.0381 | 1 | 1.49 | 0.00608
O=C(Nc1cccnc1Cl)c1nn2c(C(F)(F)F)cc(-c3cc(Br)cs3)nc2c1Br | i | nt | nt | nt | nt | nt
Cc1cccc(NC(=O)c2cc(NC(=O)c3ccco3)ccc2N2CCCCC2)c1 | nt | 0.483 | 0.833 | 1.01 | 3.01* | -0.01
CCCCc1cc(=O)oc2cc(C)cc(OCC(=O)O)c12 | i | nt | nt | 1.09 | 3.82* | -1.05
COc1ccc(-n2nc3ccc(NS(C)(=O)=O)cc3n2)cc1Cl | nt | -0.459 | -0.636 | 1.16 | 3.82* | 1.04
NC(=O)c1cc2cc([N+](=O)[O-])ccc2oc1=Nc1cccc(F)c1 | i | nt | nt | nt | nt | nt
O=C1C2CC=CCC2C(=O)N1c1ccc(Cc2ccncc2)cc1 (stereo not given) | i | -1.07 | -3.02 | 0.99 | 1 | -0.11
COCCCN1C(=O)C(O)=C(C(=O)c2ccco2)C1c1ccc(Br)cc1 (stereo not given) | i | 0.557 | 0.00978 | 1.03 | 0.7 | -0.56
Cc1nc2ccc3nc(NC(=O)c4ccc5c(c4)OCCO5)sc3c2s1 | i | 0.628 | -0.104 | 1.04 | 3.47* | 0.63
CC(C)c1cc(NCCN2CCOCC2)n2c(nc3ccccc32)c1C#N | nt | 0.723 | -0.187 | 1.01 | 1.95 | 0.67
CCC(C)(C)n1nnnc1C(c1cc2ccc(OC)cc2[nH]c1=O)N1CCc2ccccc21 (stereo not given) | i | -0.46 | 1.43 | 1.09 | 1.12 | -0.76
Cn1c(=O)oc2cc(S(=O)(=O)N3CCCC(C(=O)N4CC=C(c5ccccc5)CC4)C3)ccc21 (stereo not given) | i | -1.86 | 3.37* | 1.03 | 1.07 | -0.64
Clc1ccc(OCc2cn3cccnc3n2)c2ncccc12 | nt | 0.803 | -0.0203 | 1.04 | 2.1* | 0.58
CCOc1ccc2[nH]c(=O)c(CN(Cc3cccnc3)C(=O)Nc3ccccc3OC)cc2c1 | nt | 0.0244 | -0.357 | 1.19 | 2.03* | 0.95
CCN(CC)CC(=O)N(C)c1c(N)n(C)c(=O)[nH]c1=O | i | nt | nt | nt | nt | nt
Fc1ccccc1/C=N/n1cnnc1 | i | 0.353 | -0.29 | 1.02 | 1.07 | 0.91
Cc1cc(-n2c(C)cc(C(=O)CN3C(=O)NC4(CCCCC4)C3=O)c2C)no1 | i | 1.66* | 0.477 | 1 | 1.01 | 0.7
CC1CC(C)CN(c2oc(-c3ccco3)nc2C#N)C1 (stereo not given) | nt | -0.31 | 1.28 | 1.12 | 2.16* | 0.43
SMILES | BAP1 inh | M1 antag | M1 ag | Abs 340nm | Fluor 339 460 | WNV protease inh
CCN(CC)S(=O)(=O)c1ccc(Nc2nc3ccccc3n3nnnc23)cc1 | i | 0.212 | -0.784 | 1.1 | 3.63* | 1.11
C#CCN(C#N)c1nc(NCC)nc(NC(C)C)n1 | i | 1.07 | -0.112 | 1.02 | 1.13 | -1.2
CC(C)(C)NC(=O)c1cc2nc3c(c(C(F)(F)F)n2n1)CCc1ccccc1-3 | i | nt | nt | nt | nt | nt
COc1ccc(C(=O)Cn2c(Br)nc3c2c(=O)n(C)c(=O)n3C)cc1OC | i | -0.503 | -0.616 | 1.02 | 1.09 | 0.34
CCCCNC(=O)Nc1ccnn1C1CCCCC1 | i | 2.41* | -0.719 | 0.97 | 1 | 0.0026
Cc1ccc2cc(C#N)c(NCCNC(=O)C3CC3)nc2c1C | i | 1.43 | -0.874 | 1.01 | 3.17* | -0.5
COc1ccc(-n2nnc3c(SCC(=O)OCc4ccccc4)ncnc32)cc1 | nt | -0.322 | -0.519 | 1.01 | 1.15 | -0.05
N#Cc1c(-c2ccccc2)cc(C2CC2)nc1N | i | 0.134 | 0.443 | 1.08 | 3.56* | 1.85
Cc1ccc2[nH]c(=O)c(-c3noc(-c4ccncc4)n3)cc2c1 | i | -0.075 | -0.536 | 1 | 1.17 | -0.96
CCOC(=O)N1CCC(Nc2nc3ccccc3n3nnnc23)CC1 | i | -0.33 | 2.41 | 1.04 | 4.03* | -0.58
CCOc1ccc2[nH]c(=O)c(CN(CCO)C(=O)CC)cc2c1 | nt | 0.439 | -0.535 | 1.07 | 3.09* | -0.6
Cc1csc(NC(=O)c2ccc(Br)cc2)n1 | i | nt | nt | nt | nt | nt
CCCCn1c(SCC(N)=O)nc2c1c(=O)[nH]c(=O)n2C | i | nt | nt | nt | nt | nt
CC1=C(C(=O)OCCOC(C)C)C(c2cccnc2)C2=C(CCCC2=O)N1 (stereo not given) | i | -0.0925 | -0.349 | 1.08 | 2.21* | 0.34
COc1ccc(C(=O)CCC(=O)N2CCN(c3ccc(N4CCOCC4)nn3)CC2)cc1 | i | -0.581 | -0.453 | 1.04 | 2.15* | -0.12
CCSc1nnc(-c2cccc(S(=O)(=O)N(CC)CC)c2)n1Cc1ccccc1 | i | -1.58 | 10.1* | 0.98 | 1.05 | -0.17
Nc1ccccc1Nc1c([N+](=O)[O-])c(=O)oc2ccccc12 | i | nt | nt | nt | nt | nt
CCOC(=O)CSc1nc2ccc(N3CCOCC3)cc2c(=O)n1Cc1ccc2c(c1)OCO2 | i | -0.173 | 0.000312 | 1 | 2.27* | -0.13
COC(=O)Cc1c(C)c2ccc(OCC(=O)N3CCOCC3)cc2oc1=O | nt | -0.948 | 0.401 | 1.06 | 2.91* | -0.03
CCOc1cc(C2CC(=O)Nc3cc(C)c(C)cc32)ccc1O (stereo not given) | i | 0.0172 | -0.609 | 1.02 | 1.03 | 0.35
CC(C)=CCC/C(C)=C/CC/C(C)=C/CSc1ccccc1C(=O)O | + | nt | nt | nt | nt | nt
CCN(CC)CCn1c(=N)n(CC(=O)OC)c2ccccc21 | i | nt | nt | nt | nt | nt
COc1ccc2nc(C(=O)O)sc2c1 | i | nt | nt | nt | nt | nt
COc1ccc(-c2nc3nc(C)cc(C)n3n2)cc1 | i | 0.0273 | -0.821 | 1.04 | 3.74* | 0.00682
C=CCn1c(=O)c(C(=O)Nc2ccc(O)cc2)c(O)c2ccccc21 | i | nt | nt | nt | nt | nt
COCCn1c(N)c(S(=O)(=O)c2cccs2)c2nc3ccccc3nc21 | nt | 0.32 | -0.0508 | 1.11 | 3.93* | 0.32
